Each sequence was assayed against T1, GST-Co-NF-kB (Capsaspora owczarzaki, UniProt F1ARL5 200-546) (assay: protein-binding microarray (PBM); PBM: ~300 nM protein, 6 mM HEPES pH 7.8, 80 mM KCl, 0.5 mM EDTA, 0.5 mM EGTA, 6% glycerol, 35 ng/ul poly-dIdC, 1% milk, 1 h, room temperature; Ap Aiptasia and Nv Nematostella (sea anemones) / Co Capsaspora / Aq Amphimedon (sponge) / Dm Drosophila / Hu human; RHD is the Rel homology domain; high values mean tight binding). Details: dsDNA, one strand shown.
T1 sequence: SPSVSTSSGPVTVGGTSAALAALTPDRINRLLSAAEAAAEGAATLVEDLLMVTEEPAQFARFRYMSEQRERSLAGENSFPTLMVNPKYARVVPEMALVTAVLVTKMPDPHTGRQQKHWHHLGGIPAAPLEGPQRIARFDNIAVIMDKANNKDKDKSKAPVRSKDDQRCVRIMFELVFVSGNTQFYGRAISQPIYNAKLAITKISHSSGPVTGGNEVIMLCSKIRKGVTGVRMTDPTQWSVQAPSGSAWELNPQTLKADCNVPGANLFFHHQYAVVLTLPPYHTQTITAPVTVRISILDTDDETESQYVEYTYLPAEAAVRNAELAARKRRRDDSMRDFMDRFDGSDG
Sequence “CCGATTAACATCACCCGGGAAAATGATGTTAATCGGGTCTTGATTCGCTTGACGCTGCTG” has a binding signal of 5.18 z-score. With “CCGATTAACATCAGGAACACCCCTGATGTTAATCGGGTCTTGATTCGCTTGACGCTGCTG” the binding signal was 1.86 z-score. In the case of “CCGATTAACATCAGGGGGGGTTATGATGTTAATCGGGTCTTGATTCGCTTGACGCTGCTG”, the binding signal is reported as 4.45 z-score. Work on “CCGATTAACATCAAAATTCCCAATGATGTTAATCGGGTCTTGATTCGCTTGACGCTGCTG” yielded a binding signal of 4.01 z-score. For “CCGATTAACATCAATTTTTCCCATGATGTTAATCGGGTCTTGATTCGCTTGACGCTGCTG”, the binding signal was 5.21 z-score. “CCGATTAACATCAGGATATTCCCTGATGTTAATCGGGTCTTGATTCGCTTGACGCTGCTG” was tested, and the binding signal was 3.51 z-score. For “CCGATTAACATCAGGGATCCCCATGATGTTAATCGGGTCTTGATTCGCTTGACGCTGCTG”, the binding signal was 3.74 z-score. “CCGATTAACATCAATGCACCCCCTGATGTTAATCGGGTCTTGATTCGCTTGACGCTGCTG” was tested, and the binding signal was 3.47 z-score. “CCGATTAACATCAAACAGGGAAATGATGTTAATCGGGTCTTGATTCGCTTGACGCTGCTG” was tested, and the binding signal was 2.47 z-score. “CCGATTAACATCAGGGTTTTTTATGATGTTAATCGGGTCTTGATTCGCTTGACGCTGCTG” gave a binding signal of 1.36 z-score. “CCGATTAACATCAAATTCCCACTTGATGTTAATCGGGTCTTGATTCGCTTGACGCTGCTG” gave a binding signal of 2.26 z-score. Sequence “CCGATTAACATCAGGGGTTTCACTGATGTTAATCGGGTCTTGATTCGCTTGACGCTGCTG” has a binding signal of 2.93 z-score. With “CCGATTAACATCAGGGGAATGACTGATGTTAATCGGGTCTTGATTCGCTTGACGCTGCTG” the binding signal was 3.9 z-score. “CCGATTAACATCAGGAATTCCCATGATGTTAATCGGGTCTTGATTCGCTTGACGCTGCTG” was tested, and the binding signal was 4.61 z-score. “CCGATTAACATCAGGGAAACCCATGATGTTAATCGGGTCTTGATTCGCTTGACGCTGCTG” showed a binding signal of 2.54 z-score. “CCGATTAACATCACGGAAACCCCTGATGTTAATCGGGTCTTGATTCGCTTGACGCTGCTG” was tested, and the binding signal was 2.13 z-score. With “CCGATTAACATCAAATCGGGAAATGATGTTAATCGGGTCTTGATTCGCTTGACGCTGCTG” the binding signal was 2 z-score. Work on “CCGATTAACATCAGGCACTCCCCTGATGTTAATCGGGTCTTGATTCGCTTGACGCTGCTG” yielded a binding signal of 2.45 z-score. In the case of “CCGATTAACATCACACCCCCCCCTGATGTTAATCGGGTCTTGATTCGCTTGACGCTGCTG”, the binding signal is reported as 5.16 z-score. In the case of “CCGATTAACATCAGGGGCACCCCTGATGTTAATCGGGTCTTGATTCGCTTGACGCTGCTG”, the binding signal is reported as 2.5 z-score. Work on “CCGATTAACATCAGGGAGCTCCCTGATGTTAATCGGGTCTTGATTCGCTTGACGCTGCTG” yielded a binding signal of 1.46 z-score. For “CCGATTAACATCAGAATCTCCCATGATGTTAATCGGGTCTTGATTCGCTTGACGCTGCTG”, the binding signal was 1.64 z-score. With “CCGATTAACATCAATATACCCCCTGATGTTAATCGGGTCTTGATTCGCTTGACGCTGCTG” the binding signal was 6.57 z-score. In the case of “CCGATTAACATCAAGGAATACCCTGATGTTAATCGGGTCTTGATTCGCTTGACGCTGCTG”, the binding signal is reported as 1.33 z-score. For “CCGATTAACATCAAATTCCCAGCTGATGTTAATCGGGTCTTGATTCGCTTGACGCTGCTG”, the binding signal was 3.28 z-score. In the case of “CCGATTAACATCAAAATTCCCGGTGATGTTAATCGGGTCTTGATTCGCTTGACGCTGCTG”, the binding signal is reported as 5.57 z-score. For “CCGATTAACATCACCCGATTCCCTGATGTTAATCGGGTCTTGATTCGCTTGACGCTGCTG”, the binding signal was 2.5 z-score. With “CCGATTAACATCACCCCCCCCCGTGATGTTAATCGGGTCTTGATTCGCTTGACGCTGCTG” the binding signal was 7.6 z-score. “CCGATTAACATCAAACAAACCCCTGATGTTAATCGGGTCTTGATTCGCTTGACGCTGCTG” was tested, and the binding signal was 1.74 z-score. With “CCGATTAACATCAAGAATTCCCATGATGTTAATCGGGTCTTGATTCGCTTGACGCTGCTG” the binding signal was 3.48 z-score. Work on “CCGATTAACATCAGGGGGCATTATGATGTTAATCGGGTCTTGATTCGCTTGACGCTGCTG” yielded a binding signal of 2.64 z-score. Sequence “CCGATTAACATCAAAAATCCCTATGATGTTAATCGGGTCTTGATTCGCTTGACGCTGCTG” has a binding signal of 1.39 z-score. “CCGATTAACATCAGGGGAGTAAATGATGTTAATCGGGTCTTGATTCGCTTGACGCTGCTG” gave a binding signal of 4.51 z-score. “CCGATTAACATCACGTTCCCCCCTGATGTTAATCGGGTCTTGATTCGCTTGACGCTGCTG” gave a binding signal of 9.5 z-score. “CCGATTAACATCACTGTTTTCCCTGATGTTAATCGGGTCTTGATTCGCTTGACGCTGCTG” was tested, and the binding signal was 4.9 z-score. “CCGATTAACATCAGAGTCCCCCCTGATGTTAATCGGGTCTTGATTCGCTTGACGCTGCTG” showed a binding signal of 7.33 z-score. Sequence “CCGATTAACATCAGTTCCCCCCATGATGTTAATCGGGTCTTGATTCGCTTGACGCTGCTG” has a binding signal of 8.97 z-score. Sequence “CCGATTAACATCAGGACTACCCCTGATGTTAATCGGGTCTTGATTCGCTTGACGCTGCTG” has a binding signal of 1.83 z-score. With “CCGATTAACATCAAAGGTCCCCCTGATGTTAATCGGGTCTTGATTCGCTTGACGCTGCTG” the binding signal was 4.7 z-score.

These sequences were tested against T2, GST-Dm-Relish (Drosophila melanogaster, UniProt Q94527 99-473) in the same assay as above. Details: dsDNA, one strand shown.
T2 sequence: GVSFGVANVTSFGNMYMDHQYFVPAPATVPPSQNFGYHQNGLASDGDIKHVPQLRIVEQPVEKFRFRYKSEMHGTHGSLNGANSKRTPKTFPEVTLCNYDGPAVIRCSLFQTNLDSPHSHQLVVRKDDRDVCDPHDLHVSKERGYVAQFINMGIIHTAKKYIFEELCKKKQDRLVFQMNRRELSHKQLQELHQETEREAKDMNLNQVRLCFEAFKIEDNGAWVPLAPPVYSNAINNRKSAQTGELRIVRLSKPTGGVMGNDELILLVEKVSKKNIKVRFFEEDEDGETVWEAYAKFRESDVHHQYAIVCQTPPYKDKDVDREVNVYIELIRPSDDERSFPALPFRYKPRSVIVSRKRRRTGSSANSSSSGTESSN
In the case of “CCGATTAACATCACCCGGGAAAATGATGTTAATCGGGTCTTGATTCGCTTGACGCTGCTG”, the binding signal is reported as 1.52 z-score. “CCGATTAACATCAGGAACACCCCTGATGTTAATCGGGTCTTGATTCGCTTGACGCTGCTG” showed a binding signal of 3.5 z-score. For “CCGATTAACATCAGGGGGGGTTATGATGTTAATCGGGTCTTGATTCGCTTGACGCTGCTG”, the binding signal was 6.55 z-score. For “CCGATTAACATCAAAATTCCCAATGATGTTAATCGGGTCTTGATTCGCTTGACGCTGCTG”, the binding signal was 5.17 z-score. With “CCGATTAACATCAATTTTTCCCATGATGTTAATCGGGTCTTGATTCGCTTGACGCTGCTG” the binding signal was 1.64 z-score. “CCGATTAACATCAGGATATTCCCTGATGTTAATCGGGTCTTGATTCGCTTGACGCTGCTG” showed a binding signal of 3.37 z-score. With “CCGATTAACATCAGGGATCCCCATGATGTTAATCGGGTCTTGATTCGCTTGACGCTGCTG” the binding signal was 9.65 z-score. Sequence “CCGATTAACATCAATGCACCCCCTGATGTTAATCGGGTCTTGATTCGCTTGACGCTGCTG” has a binding signal of 3.29 z-score. “CCGATTAACATCAGGGTTTTTTATGATGTTAATCGGGTCTTGATTCGCTTGACGCTGCTG” was tested, and the binding signal was 5.89 z-score. With “CCGATTAACATCAAATTCCCACTTGATGTTAATCGGGTCTTGATTCGCTTGACGCTGCTG” the binding signal was 4.38 z-score. Sequence “CCGATTAACATCAGGGGTTTCACTGATGTTAATCGGGTCTTGATTCGCTTGACGCTGCTG” has a binding signal of 7.34 z-score. Work on “CCGATTAACATCAGGGGAATGACTGATGTTAATCGGGTCTTGATTCGCTTGACGCTGCTG” yielded a binding signal of 5.22 z-score. “CCGATTAACATCAGGAATTCCCATGATGTTAATCGGGTCTTGATTCGCTTGACGCTGCTG” gave a binding signal of 7.97 z-score. Sequence “CCGATTAACATCAGGGAAACCCATGATGTTAATCGGGTCTTGATTCGCTTGACGCTGCTG” has a binding signal of 8.17 z-score. “CCGATTAACATCACGGAAACCCCTGATGTTAATCGGGTCTTGATTCGCTTGACGCTGCTG” was tested, and the binding signal was 7.12 z-score. For “CCGATTAACATCAGGCACTCCCCTGATGTTAATCGGGTCTTGATTCGCTTGACGCTGCTG”, the binding signal was 3.63 z-score. With “CCGATTAACATCACACCCCCCCCTGATGTTAATCGGGTCTTGATTCGCTTGACGCTGCTG” the binding signal was 4.99 z-score. “CCGATTAACATCAGGGGCACCCCTGATGTTAATCGGGTCTTGATTCGCTTGACGCTGCTG” was tested, and the binding signal was 7.23 z-score. In the case of “CCGATTAACATCAGGGAGCTCCCTGATGTTAATCGGGTCTTGATTCGCTTGACGCTGCTG”, the binding signal is reported as 3.76 z-score. Sequence “CCGATTAACATCAATATACCCCCTGATGTTAATCGGGTCTTGATTCGCTTGACGCTGCTG” has a binding signal of 3.69 z-score. “CCGATTAACATCAAGGAATACCCTGATGTTAATCGGGTCTTGATTCGCTTGACGCTGCTG” showed a binding signal of 7.24 z-score. For “CCGATTAACATCAAATTCCCAGCTGATGTTAATCGGGTCTTGATTCGCTTGACGCTGCTG”, the binding signal was 3.73 z-score. Sequence “CCGATTAACATCAAAATTCCCGGTGATGTTAATCGGGTCTTGATTCGCTTGACGCTGCTG” has a binding signal of 6.54 z-score. With “CCGATTAACATCACCCGATTCCCTGATGTTAATCGGGTCTTGATTCGCTTGACGCTGCTG” the binding signal was 1.62 z-score. “CCGATTAACATCACCCCCCCCCGTGATGTTAATCGGGTCTTGATTCGCTTGACGCTGCTG” gave a binding signal of 6.11 z-score. Sequence “CCGATTAACATCAAACAAACCCCTGATGTTAATCGGGTCTTGATTCGCTTGACGCTGCTG” has a binding signal of 3.06 z-score. “CCGATTAACATCAAGAATTCCCATGATGTTAATCGGGTCTTGATTCGCTTGACGCTGCTG” gave a binding signal of 4.5 z-score. Sequence “CCGATTAACATCAGGGGGCATTATGATGTTAATCGGGTCTTGATTCGCTTGACGCTGCTG” has a binding signal of 2.7 z-score. “CCGATTAACATCAAAAATCCCTATGATGTTAATCGGGTCTTGATTCGCTTGACGCTGCTG” gave a binding signal of 6.49 z-score. Sequence “CCGATTAACATCAGGGGAGTAAATGATGTTAATCGGGTCTTGATTCGCTTGACGCTGCTG” has a binding signal of 1.91 z-score. In the case of “CCGATTAACATCACGTTCCCCCCTGATGTTAATCGGGTCTTGATTCGCTTGACGCTGCTG”, the binding signal is reported as 4.11 z-score. In the case of “CCGATTAACATCACTGTTTTCCCTGATGTTAATCGGGTCTTGATTCGCTTGACGCTGCTG”, the binding signal is reported as 1.62 z-score. Sequence “CCGATTAACATCAGAGTCCCCCCTGATGTTAATCGGGTCTTGATTCGCTTGACGCTGCTG” has a binding signal of 5.14 z-score. Work on “CCGATTAACATCAGTTCCCCCCATGATGTTAATCGGGTCTTGATTCGCTTGACGCTGCTG” yielded a binding signal of 3.62 z-score. With “CCGATTAACATCAGGACTACCCCTGATGTTAATCGGGTCTTGATTCGCTTGACGCTGCTG” the binding signal was 2.36 z-score. “CCGATTAACATCAAAGGTCCCCCTGATGTTAATCGGGTCTTGATTCGCTTGACGCTGCTG” showed a binding signal of 4.42 z-score.

Source: publication PMC5700166
